In PubChem BioAssay (EPA / NIEHS):
Active and inactive are the calls of the source. The calls were made as follows: active = hit-call score of the fitted dose curve at least 0.9, where 1 is the maximum; inactive = score below 0.9.

These compounds were tested on Heat shock 70 kDa protein 1 (HSPA1A), gene 3303 (assay: LTEA_HepaRG_HSPA1A: Life Technologies and Expression Analysis (LTEA) Assay for Heat shock 70 kDa protein 1 (HSPA1A) using HepaRG (AID 2283502)). Details: mRNA level, 48 h; actives raise or lower the signal.
Protocol: LTEA_HepaRG is a cell based, multiplexed-readout assay that uses HepaRG, a human liver cell line, with measurements taken at 48 hours after chemical dosing on a 96-well plate.LTEA_HepaRG_HSPA1A is one of 102 assay component(s) measured in the LTEA HepaRG cell culture assay. It is a marker of Oxidative Stress.Data from the assay component LTEA_HepaRG_HSPA1A was analyzed into 1 endpoint. This assay endpoint, LTEA_HepaRG_HSPA1A, was analyzed with bidirectional fitting relative to DMSO as the negative control and baseline of activity. Using a type of inducible reporter, measures of mRNA induction for gain or loss-of-signal activity can be used to understand regulation of transcription factor activity. To generalize the intended target to other relatable targets, this assay endpoint is annotated to the dna binding intended target family, where the subfamily is heat shock protein.
A total of 1060 chemcials from the ToxCast library were tested in eight-point concentration-response experiments. Cell culture and cytotoxicity assays were conducted at Thermo Fisher Scientific's Custom Services facility (Madison, WI). A single lot of human HepaRG cells (Thermo Fisher Scientific, Frederick, MD) was used for the cell culture experiments. 96-well format collagen type I coated plates of human HepaRG cells were prepared using established methods. Briefly, cryopreserved HepaRG cells were thawed, plated at a density of approximately 100,000 cells/well in HepaRG Thaw, Plate, and General Purpose media (HPRG770, Thermo Fisher Scientific), and incubated for 48 hours. 0.5% DMSO was selected as vehicle control to balance the requisite need of DMSO in HepaRG cultures to maintain differentiation (for example, baseline metabolism, proportions of hepatocytes vs. cholangiocytes), while enabling further hepatic receptor pathway activation (for example, PXR and CAR) in response to chemical exposure. 48 hours after plating, the culture medium was replaced with HepaRG Serum-Free Incudtion Media. Cells were exposed to each test chemical in duplicate and maintained in CO2 incubators for another 48 hours. Chemical plates were thawed to room temperature and 200x concentrations of treatment groups were prepared. 8-point conentration-reponse curves were made with the highest exposure at 100 uM, followed by half-log dilutions, all in 0.5% DMSO. Each test plate contained variouse controls, induction positive controls (1mM phenobarbital), cytotoxicity positive controls ([…] aflatoxin B1), vehicle controls (0.5% DMSO), and total lysis controls (0.5% DMSO). Cell morphology images were taken using an Essen IncuCyte FLR automated microscope, with six 96-well plates imaged in about 24 minutes. Images were captured and exported and JPEG files. Spent culture media was transfered to black-well plates for the LDH assay, and remaining media was sorted at -80 C for later use. Cells were treated with RLT buffer and frozen until shipped for gene expression analysis. Total RNA was isolated from the cell suspension in 75 uL of Buffer RLT (Qiagen, Germantown, MD 20874) by Quintiles/Expression Analysis (Durham, NC) using a custom isolation procedure. Total RNA from each plate well was transferred to a preamplification plate. Fluidigm's 96.96 Dynamic ArrayTM (Fluidigm, Amsterdam, the Netherlands) technology was used for gene expression analyses by quantitative reverse transcription polymerase chain reaction (qRT-PCR, performed by Quintiles/Expression Analysis, Durham, NC)89. Standard TaqManTM Assays (Applied Biosystems/ThermoFisher Scientific, Foster City, CA) were used to assess the expression of 93 genes selected based on their selectivity and sensitivity to important hepatic receptors known to be modulated by environmental chemicals; importance in human hepatocyte functionality; and hepatotoxicity. […]

Compound	outcome	AC50
CCCCOC(=O)c1ccccc1C(=O)OCc1ccccc1	inactive	
Clc1ccc(C(c2ccc(Cl)cc2)C(Cl)Cl)cc1	inactive	
O=C(Nc1ccccc1)c1ccccc1I	inactive	
Cn1cc(-c2ccccc2)c(=O)c(-c2cccc(C(F)(F)F)c2)c1		16.3 µM (active)
C[N+](C)(C)CC1CO1 (stereo not given)	inactive	
CN(C)[C@@H]1C(=O)C(C(N)=O)=C(O)[C@@]2(O)C(=O)C3=C(O)c4c(O)cccc4[C@@](C)(O)[C@H]3C[C@@H]12	inactive	
c1ccc2c(c1)oc1ccccc12	inactive	
CC(C)(O)c1cnn2c(-c3ccc(F)c(-c4c(F)cccc4C#N)c3)cnc2n1	inactive	
CC(O)CCO (stereo not given)	inactive	
C=CCc1ccc2c(c1)OCO2	inactive	
OCCOCCO	inactive	
CCC12COCN1COC2	inactive	
CCCCCOC(=O)c1ccccc1C(=O)OCCCCC	inactive	
CC(C)(C)OOC(=O)c1ccccc1	inactive	
O=[N+]([O-])c1ccc(Oc2ccc(Cl)cc2Cl)cc1	inactive	
CN(C)c1ccccc1	inactive	
C1=Cc2cccc3cccc1c23	inactive	
Cc1ccc(N=C=O)cc1N=C=O		30.4 µM (active)
O=Cc1ccco1	inactive	
c1ccc(N=Nc2ccccc2)cc1	inactive	

Compound	outcome	AC50
CCC(C)c1ccc(O)cc1 (stereo not given)	inactive	
Nc1ccc(Cl)cc1N		20.6 µM (active)
Clc1ccc(C(c2ccc(Cl)cc2)C(Cl)(Cl)Cl)cc1		23.3 µM (active)
Nc1ccc(Cc2ccc(N)cc2)cc1	inactive	
Cc1cc(N=Nc2ccccc2C)ccc1N		3.55 µM (active)
OCCCBr	inactive	
CCOc1cccc(C2(N3CCN(c4ccccc4)CC3)CCC(C)CC2)c1 (stereo not given)	inactive	
Nc1ccc([N+](=O)[O-])cc1	inactive	
[As]#[In]	inactive	
O=[N+]([O-])C(Br)(CO)CO	inactive	
Nc1cc(Cl)cc(C(=O)O)c1Cl	inactive	
CCOC(=O)[C@]1(c2ccccc2)Oc2ccccc2[C@@H]1N	inactive	
CCN(CC)N=O	inactive	
OCCCl	inactive	
CN(C)c1ccc(C(=O)c2ccc(N(C)C)cc2)cc1	inactive	
O=C(Oc1ccc(Br)cc1)N1CCN2CCC1CC2	inactive	
Oc1ccccc1Cl	inactive	
Nc1ccc(Oc2ccc(N)cc2)cc1	inactive	
ClC1=C(Cl)C2(Cl)C3C(Cl)C=CC3C1(Cl)C2(Cl)Cl (stereo not given)		24 µM (active)
CCCCCCCCOC(=O)c1ccc(C(=O)OCCCCCCCC)c(C(=O)OCCCCCCCC)c1	inactive	
